About 83,000 compounds went through this panel and 20% of them were active in at least one assay; those are over-represented in the sample as a whole.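 Treatment: one concentration, 48 hours, 96-well format. Scoring: percent growth, with anything below 10 considered active.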 The source made the active and inactive calls.
Experiments:
Test in all cases: NCI-60 one-dose screen, 48 h (100 = growth as untreated, 0 = no growth, -100 = all killed)
SK-MEL-2 melanoma = conditions: 10 µM unless noted
EKVX NSCLC = conditions: 10 µM unless noted
SN12C renal = conditions: 10 µM unless noted
UO-31 renal = conditions: 10 µM unless noted
TK-10 renal = conditions: 10 µM unless noted
ACHN renal = conditions: 10 µM unless noted
CAKI-1 renal = conditions: 10 µM unless noted
A498 renal = conditions: 10 µM unless noted
CCRF-CEM leukemia = conditions: 10 µM unless noted
MOLT-4 leukemia = conditions: 10 µM unless noted
SR leukemia = conditions: 10 µM unless noted
RPMI-8226 leukemia = conditions: 10 µM
OVCAR-8 ovarian = conditions: 10 µM unless noted
OVCAR-5 ovarian = conditions: 10 µM unless noted
OVCAR-4 ovarian = conditions: 10 µM unless noted
SK-OV-3 ovarian = conditions: 10 µM
IGROV1 ovarian = conditions: 10 µM unless noted
OVCAR-3 ovarian = conditions: 10 µM unless noted
HS 578T breast = conditions: 10 µM unless noted
NCI/ADR-RES ovarian = conditions: 10 µM unless noted

Measured: growth

O=C1c2ccccc2C(=O)c2c(Nc3ccc(CCO)cc3)ccc(O)c21
active: CAKI-1 renal -4.04% | SR leukemia -5.4% | HS 578T breast -21.7%
inactive: SK-MEL-2 melanoma 103% | EKVX NSCLC 45% | SN12C renal 85.5% | UO-31 renal 47.4% | TK-10 renal 100% | ACHN renal 64.4% | A498 renal 51.5% | CCRF-CEM leukemia 39.8% | MOLT-4 leukemia 35.9% | RPMI-8226 leukemia 46.5% | OVCAR-8 ovarian 74.1% | OVCAR-5 ovarian 105% | OVCAR-4 ovarian 72.5% | SK-OV-3 ovarian 73.5% | IGROV1 ovarian 45.4% | OVCAR-3 ovarian 122% | NCI/ADR-RES ovarian 82%

Clc1ccc(C2=NN(c3ccccc3)[C@H](c3cn(-c4ccccc4)nc3-c3ccccc3)C2)cc1
inactive: SK-MEL-2 melanoma 97.7% | EKVX NSCLC 94.9% | SN12C renal 103% | UO-31 renal 94.8% | TK-10 renal 114% | ACHN renal 103% | CAKI-1 renal 99.9% | A498 renal 109% | CCRF-CEM leukemia 116% | MOLT-4 leukemia 93.6% | SR leukemia 118% | RPMI-8226 leukemia 112% | OVCAR-8 ovarian 106% | OVCAR-5 ovarian 97.8% | OVCAR-4 ovarian 105% | SK-OV-3 ovarian 107% | IGROV1 ovarian 104% | OVCAR-3 ovarian 113% | HS 578T breast 131% | NCI/ADR-RES ovarian 105%

COc1ccc(C2SC(C)C(=O)N2CCc2cccs2)cc1OC (stereo not drawn)
inactive: SK-MEL-2 melanoma 93% | EKVX NSCLC 66.4% | SN12C renal 90.1% | UO-31 renal 79.2% | TK-10 renal 113% | ACHN renal 80.1% | CAKI-1 renal 73.2% | A498 renal 81.9% | CCRF-CEM leukemia 75.9% | MOLT-4 leukemia 64.7% | SR leukemia 63.8% | RPMI-8226 leukemia 68.8% | OVCAR-8 ovarian 85.1% | OVCAR-5 ovarian 104% | OVCAR-4 ovarian 62.8% | SK-OV-3 ovarian 102% | IGROV1 ovarian 79.6% | OVCAR-3 ovarian 95.3% | HS 578T breast 95.4% | NCI/ADR-RES ovarian 86.1%

COc1cc(/C=C2\C(=O)Nc3ccccc32)cc(OC)c1O
inactive: SK-MEL-2 melanoma 50.4% | EKVX NSCLC 110% | SN12C renal 77% | UO-31 renal 60% | TK-10 renal 88.5% | ACHN renal 77% | CAKI-1 renal 37.7% | A498 renal 52.5% | CCRF-CEM leukemia 26.7% | RPMI-8226 leukemia 46.6% | OVCAR-8 ovarian 78.5% | OVCAR-5 ovarian 112% | OVCAR-4 ovarian 89.1% | SK-OV-3 ovarian 93.5% | IGROV1 ovarian 70.2% | OVCAR-3 ovarian 46.9% | HS 578T breast 18.4% | NCI/ADR-RES ovarian 19.1%
active: MOLT-4 leukemia 0.624% | SR leukemia -10.3%

COc1cc(CNCCN2C(=O)c3ccc4c5c(ccc(c35)C2=O)C(=O)N(CCNCc2cc(OC)c(OC)c(OC)c2)C4=O)cc(OC)c1OC
active: SK-MEL-2 melanoma -82.3% | EKVX NSCLC -42% | SN12C renal -87.7% | UO-31 renal -70.2% | TK-10 renal -87.1% | ACHN renal -92.2% | CAKI-1 renal -70% | A498 renal -92.7% | CCRF-CEM leukemia -20.7% | MOLT-4 leukemia -4.82% | SR leukemia 0.859% | RPMI-8226 leukemia -25.5% | OVCAR-8 ovarian -47.3% | OVCAR-5 ovarian -78.7% | OVCAR-4 ovarian -70.9% | SK-OV-3 ovarian -96.9% | IGROV1 ovarian -53.5% | OVCAR-3 ovarian -99.1% | HS 578T breast -60.7% | NCI/ADR-RES ovarian -20.2%

O=C(NCc1cccnc1)c1ccc([N+](=O)[O-])o1
inactive: EKVX NSCLC 62.1% | ACHN renal 34.5% | CCRF-CEM leukemia 54.4% | MOLT-4 leukemia 65.8% | SR leukemia 23% | RPMI-8226 leukemia 52.8% | OVCAR-4 ovarian 63.9% | SK-OV-3 ovarian 32.3% | IGROV1 ovarian 33.7%
active: SK-MEL-2 melanoma -16.7% | SN12C renal -53.4% | UO-31 renal 2.12% | TK-10 renal -30.5% | CAKI-1 renal -3.61% | A498 renal 9.84% | OVCAR-8 ovarian 4.23% | OVCAR-5 ovarian -1.25% | OVCAR-3 ovarian -4.71% | HS 578T breast -9.03% | NCI/ADR-RES ovarian -29.1%

O=S(=O)(/N=C1C=C/C(=N\S(=O)(=O)c2ccccc2)c2ccccc2\1)c1ccccc1
inactive: SK-MEL-2 melanoma 114% | EKVX NSCLC 104% | SN12C renal 101% | UO-31 renal 67.1% | TK-10 renal 147% | ACHN renal 105% | CAKI-1 renal 99.4% | A498 renal 117% | CCRF-CEM leukemia 71.7% | MOLT-4 leukemia 87.1% | SR leukemia 107% | RPMI-8226 leukemia 77.9% | OVCAR-8 ovarian 94.9% | OVCAR-5 ovarian 114% | OVCAR-4 ovarian 91.9% | SK-OV-3 ovarian 104% | IGROV1 ovarian 112% | OVCAR-3 ovarian 101% | HS 578T breast 112% | NCI/ADR-RES ovarian 102%

COc1ccccc1/C=C/C(=O)/C=C/c1ccccc1O
active: SN12C renal -18.7% | UO-31 renal -83.4% | TK-10 renal -0.117% | ACHN renal -81.1% | CAKI-1 renal -62.5% | CCRF-CEM leukemia -44.1% | MOLT-4 leukemia -26.3% | SR leukemia -61.2% | RPMI-8226 leukemia -53.7% | OVCAR-8 ovarian 2.91% | OVCAR-5 ovarian -35% | IGROV1 ovarian 5.17% | OVCAR-3 ovarian -40.9% | HS 578T breast -40.9% | NCI/ADR-RES ovarian -19.4%
inactive: SK-MEL-2 melanoma 72.5% | EKVX NSCLC 46.2% | A498 renal 108% | OVCAR-4 ovarian 12.6% | SK-OV-3 ovarian 88.9%

Nc1nc(N)c(C=Nc2ccc(Br)cc2)c(Nc2ccc(Br)cc2)n1
inactive: SK-MEL-2 melanoma 108% | EKVX NSCLC 86.4% | SN12C renal 99.2% | UO-31 renal 75.2% | TK-10 renal 127% | ACHN renal 73.3% | CAKI-1 renal 69.2% | A498 renal 83.1% | CCRF-CEM leukemia 81.1% | MOLT-4 leukemia 64.7% | SR leukemia 64.2% | RPMI-8226 leukemia 113% | OVCAR-8 ovarian 87.3% | OVCAR-5 ovarian 79.3% | OVCAR-4 ovarian 107% | SK-OV-3 ovarian 104% | IGROV1 ovarian 86.3% | OVCAR-3 ovarian 149% | HS 578T breast 80.8% | NCI/ADR-RES ovarian 77.6%

NS(=O)(=O)c1cc(Br)c2c(c1)S(=O)(=O)NCN2
inactive: SK-MEL-2 melanoma 102% | EKVX NSCLC 120% | SN12C renal 104% | UO-31 renal 96.7% | TK-10 renal 110% | ACHN renal 111% | CAKI-1 renal 94.9% | A498 renal 115% | CCRF-CEM leukemia 99.7% | MOLT-4 leukemia 87.5% | SR leukemia 88% | RPMI-8226 leukemia 106% | OVCAR-8 ovarian 103% | OVCAR-5 ovarian 112% | OVCAR-4 ovarian 120% | SK-OV-3 ovarian 115% | IGROV1 ovarian 115% | OVCAR-3 ovarian 99.3% | HS 578T breast 110% | NCI/ADR-RES ovarian 135%

N#CC1=C(N)Oc2cc(N)ccc2C1c1ccc(F)cc1 (stereo not drawn)
inactive: SK-MEL-2 melanoma 79.8% | EKVX NSCLC 97.1% | SN12C renal 90.4% | UO-31 renal 79.5% | TK-10 renal 84.8% | ACHN renal 99.4% | CAKI-1 renal 62.6% | A498 renal 64.8% | CCRF-CEM leukemia 66.6% | MOLT-4 leukemia 70.8% | SR leukemia 20.5% | RPMI-8226 leukemia 81.6% | OVCAR-8 ovarian 98.6% | OVCAR-5 ovarian 97.2% | OVCAR-4 ovarian 94.1% | SK-OV-3 ovarian 85.2% | IGROV1 ovarian 69.4% | OVCAR-3 ovarian 96.8% | HS 578T breast 81.4% | NCI/ADR-RES ovarian 44.9%

Cc1nn(CC(=O)O)c2c1C(=O)CC(C)(C)C2
inactive: SK-MEL-2 melanoma 113% | EKVX NSCLC 105% | SN12C renal 101% | UO-31 renal 74% | TK-10 renal 89.9% | ACHN renal 126% | CAKI-1 renal 97.4% | A498 renal 97.8% | CCRF-CEM leukemia 99.6% | MOLT-4 leukemia 81.1% | SR leukemia 89.1% | RPMI-8226 leukemia 99.2% | OVCAR-8 ovarian 104% | OVCAR-5 ovarian 91.2% | OVCAR-4 ovarian 101% | SK-OV-3 ovarian 101% | IGROV1 ovarian 94.1% | OVCAR-3 ovarian 110% | HS 578T breast 102% | NCI/ADR-RES ovarian 99.5%

COC(=O)C1C2CC3c4[nH]c5cc(OC)ccc5c4CCN3CC2CC(OC2CCCCO2)C1OC (stereo not drawn)
inactive: SK-MEL-2 melanoma 106% | EKVX NSCLC 101% | SN12C renal 108% | UO-31 renal 92.8% | TK-10 renal 104% | ACHN renal 99.6% | CAKI-1 renal 83.2% | A498 renal 82.8% | CCRF-CEM leukemia 89.2% | MOLT-4 leukemia 99.2% | SR leukemia 88.5% | RPMI-8226 leukemia 87.5% | OVCAR-8 ovarian 96.2% | OVCAR-5 ovarian 105% | OVCAR-4 ovarian 93.6% | SK-OV-3 ovarian 101% | IGROV1 ovarian 114% | OVCAR-3 ovarian 107% | HS 578T breast 96.2%

COc1cccc(C2CC(=O)Nc3cc4c(cc32)OCO4)c1OC (stereo not drawn)
inactive: SK-MEL-2 melanoma 88.3% | EKVX NSCLC 110% | SN12C renal 103% | UO-31 renal 72.4% | TK-10 renal 87% | ACHN renal 91.8% | CAKI-1 renal 78.4% | A498 renal 77.6% | CCRF-CEM leukemia 82.1% | MOLT-4 leukemia 87.1% | SR leukemia 86.2% | RPMI-8226 leukemia 79.2% | OVCAR-8 ovarian 98.6% | OVCAR-5 ovarian 98.8% | OVCAR-4 ovarian 95% | SK-OV-3 ovarian 102% | IGROV1 ovarian 93.4% | OVCAR-3 ovarian 99.7% | HS 578T breast 93.1% | NCI/ADR-RES ovarian 92.2%

COc1ccc(Sc2ccc3[nH]c(=O)nc(N)c3c2)cc1
inactive: SK-MEL-2 melanoma 104% | EKVX NSCLC 95.5% | SN12C renal 101% | UO-31 renal 99.2% | TK-10 renal 105% | ACHN renal 107% | CAKI-1 renal 106% | A498 renal 98.6% | CCRF-CEM leukemia 95.3% | MOLT-4 leukemia 97.7% | SR leukemia 87.1% | RPMI-8226 leukemia 104% | OVCAR-8 ovarian 98% | OVCAR-5 ovarian 100% | OVCAR-4 ovarian 99.7% | SK-OV-3 ovarian 104% | IGROV1 ovarian 109% | OVCAR-3 ovarian 115% | HS 578T breast 106% | NCI/ADR-RES ovarian 103%

COc1cccc(C2CC(=O)Nc3cc4c(cc32)CCC4)c1OC (stereo not drawn)
active: CCRF-CEM leukemia 3.82% | SR leukemia 3.06%
inactive: SK-MEL-2 melanoma 36.5% | EKVX NSCLC 72.5% | SN12C renal 77.2% | UO-31 renal 59.7% | TK-10 renal 70.1% | ACHN renal 82.3% | CAKI-1 renal 40.8% | A498 renal 62.9% | MOLT-4 leukemia 14.8% | RPMI-8226 leukemia 50.6% | OVCAR-8 ovarian 84.9% | OVCAR-5 ovarian 99.5% | OVCAR-4 ovarian 76.2% | SK-OV-3 ovarian 44.5% | IGROV1 ovarian 57% | OVCAR-3 ovarian 46.1% | HS 578T breast 67.7%

Reference: PubChem BioAssay (NCI)
